Results reported in PubChem BioAssay AID1053126 (Broad Institute, 2014).
Results with a measured potency or affinity are listed apart. Active and inactive are the calls of the source.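 The calls were made as follows: active = cell killing with a fitted half-effect concentration at or below twice the top valid dose; inconclusive = flat curve with 30 to 70 percent drop, or poor fit; inactive = the rest.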

Assay: viability loss in HEK293T kidney cells – cell-based, ATP luminescence, cherry-pick, set 6, cytotoxicity control, dose response (AID 1053126);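 also: 0% = neutral control wells and -100% = mitoxantrone 10 µM positive control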
Conditions: CellTiter-Glo ATP luminescence, 72 h; series mostly up to 26 µM; activity change, negative = cytotoxicity: at the top concentration

Compound | activity change, negative = cytotoxicity
COc1ccccc1C(=O)c1cc2ccc(O)cc2oc1=O | -13.3% (inactive)
C=CCc1c(O)c(CC)cc2c(C)cc(=O)oc12 | -17.5% (inactive)
COCc1cc(C)nc(SCC(=O)Oc2ccc(Cl)cc2)c1C#N | -8.93% (inactive)
CCNC(=O)c1cc2c(=O)n3cccc(C)c3nc2n(Cc2ccc(C)cc2)c1=N | -19.1% (inactive)
COCCCOc1cc(NCc2ccccc2)c2ncn(C(C)C)c2c1 | 0.369% (inactive)
O=C(NCc1ccc(F)cc1)C1CCCN1C(=O)Nc1cccc(F)c1 (stereo not drawn) | 1.02% (inactive)
COc1ccc(C2CC(c3cccs3)=NN2c2nc(C)c(C(C)=O)s2)cc1OC (stereo not drawn) | 82.2% (inactive)
CCOC(=O)c1cc2c(=O)n3ccccc3nc2n(C(C)C)c1=NC(=O)c1ccco1 | -13.2% (inactive)
C=CCn1c(=N)c(C#N)cc2c(=O)n3ccccc3nc21 | -9.32% (inactive)
CCC(Sc1nc(N)c(NC(=O)c2ccc(OC)cc2)c(=O)[nH]1)C(=O)O (stereo not drawn) | -12.8% (inactive)
CSc1ccc(Cn2c(C)c(C(=O)NCCC#N)sc2=O)cc1 | -0.568% (inactive)
O=c1oc2c(CN3CCCCC3)c(O)ccc2cc1-c1nc2ccccc2[nH]1 | -14.8% (inactive)
O=C(CCCn1c(=O)c2sccc2n(Cc2cc(=O)n3ccccc3n2)c1=O)NCc1ccco1 | -9.89% (inactive)
CSc1ccc(Cl)c(C(=O)N2CCOc3ccccc32)c1 | -3.33% (inactive)
COc1ccccc1C1C2=C(CC(C)(C)CC2=O)N(CC(=O)O)C2=C1C(=O)CC(C)(C)C2 | 24.7% (inactive)
N=c1c(C(=O)NCC2CCCO2)cc2c(=O)n3ccccc3nc2n1Cc1ccc(Cl)cc1 (stereo not drawn) | 1.9% (inactive)
COc1ccccc1/C=N/Nc1nc(C)cc(=O)[nH]1 | -8.08% (inactive)
Cc1c(C(=O)NCc2cccc([N+](=O)[O-])c2)sc(=O)n1Cc1cccc(F)c1 | -15.5% (inactive)
O=c1[nH]c2ccccc2nc1/C=C/c1ccccc1 | -14.3% (inactive)

Compound | activity change, negative = cytotoxicity
CC(C)CCn1c(CN2CC(C)OC(C)C2)nc2c1c(=O)n(C)c(=O)n2C (stereo not drawn) | 2.88% (inactive)
Cc1ccc(-n2nnnc2CNC(=O)C(=O)c2c[nH]c3ccccc23)cc1C | 2.11% (inactive)
CN1CCc2c(sc(NC(=O)C3CCCCC3)c2C(N)=O)C1 | -9.23% (inactive)
CC(=O)c1cc2ccc(O)cc2oc1=O | -5.76% (inactive)
CCOC(=O)C1=CN(CC2CCCO2)C=C(C(=O)OCC)C1c1ccccc1C(F)(F)F (stereo not drawn) | -8.62% (inactive)
Cc1cc(-n2c(=O)c(C#N)cc3c(=O)n4cccc(C)c4nc32)no1 | -18.1% (inactive)
Cc1cccn2c(=O)c(/C=C(\C#N)C(=O)NC3CCS(=O)(=O)C3)c(N3CCC(C(N)=O)CC3)nc12 (stereo not drawn) | -17% (inactive)
Cc1c(C=O)c2ccccn2c1C(=O)c1cccs1 | -6.91% (inactive)
CCc1nc2ccc(C(=O)NCCc3c[nH]c4ccccc34)cn2c1N(C=O)CCC(C)C | -10.7% (inactive)
COc1ccccc1N1CCN(C2CCC(C)CC2)CC1 (stereo not drawn) | -4.57% (inactive)
Cc1ccc2nc3c(cc(C(=O)NCc4ccccc4)c(=N)n3CCCn3ccnc3)c(=O)n2c1 | -6.07% (inactive)
Cc1cccn2c(=O)c3cc(C#N)c(=NC(=O)c4cccs4)n(CC(C)C)c3nc12 | -4.41% (inactive)
CC(C)C(=O)Nc1sc2c(c1C(N)=O)CCN(Cc1ccccc1)C2 | 6.18% (inactive)
COc1cc(C(c2c(C(=O)O)[nH]c3ccccc23)c2c(C(=O)O)[nH]c3ccccc23)ccc1OCc1ccccc1 | -16.5% (inactive)
CCCOc1ccc(NC(=O)c2c(-c3ccccc3)noc2C)cc1 | -1.36% (inactive)
CCn1c(=NC(=O)CSC(C)=O)sc2cc(OC)ccc21 | -9.23% (inactive)
O=C(CCc1c[nH]c2ccccc12)OCC(=O)c1ccccc1 | -12.4% (inactive)
[O-]/[N+](=C/c1ccccc1)c1ccccc1 | -8.31% (inactive)
O=C(O)[C@@H]1CCCN1S(=O)(=O)c1cccc(S(=O)(=O)N2CCC[C@H]2C(=O)O)c1 | -7.09% (inactive)
